Compound activity from PubChem BioAssay.
NS1 inh: influenza NS1 inhibition; 270,000 tested, 0.4% active; Potency, µM (series often up to 46.1 µM), inactives show top-dose activity, positive = more growth; AID 2326; calls by dose curve; note: potency is the fitted concentration of half-maximal effect; actives are rising curves; nearly all actives have a fitted effect of over 50% in size
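Read-out: OD600 growth recovery of NS1-expressing budding yeast. Cells grown overnight at 30C in -URA glucose medium, washed, resuspended and diluted 1:100 in 2% galactose assay medium, pH 6.0. Same strain lacking NS1 served as positive control.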
Pf growth 96h: P. falciparum growth inhibition at 96 hour, primary screen for plastid delayed-death inhibitors | Potency, µM (highest dose often 28.7 µM), for inactives: top-dose activity change, negative = inhibition, usual class: inhibitors | P. falciparum luciferase reporter growth, 96 h | AID 504834 | 320,000 tested, 6.9% active; note: potency is the fitted concentration of half-maximal effect; % is set by controls: 0 for no effect and ±100 for the full control effect
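Parasite growth measured via integrated firefly luciferase reporter in P. falciparum. Infected erythrocytes at 2% hematocrit, 0.05% parasitemia final were treated 96 hours at 37 C under 5% CO2, and luminescence was read.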
Shiga toxin inh: blocks Shiga toxin action in Vero cells; Vero cells, Shiga toxin protein synthesis inhibition reporter; inhibition, % at 38.7 µM; 290,000 tested, 9.2% active; AID 2315; in the data active = inhibition mostly above about 28%, no sharp cut-off; inactive = mostly below about 43%; note: 0% is about no effect
Pf growth 48h: inhibits P. falciparum growth in the first generation, 48 h | AID 504832 | Potency, µM (top dose mostly 28.7 µM), without a hit: at the highest dose activity change, negative = inhibition, actives largely listed as inhibitors | 310,000 tested, 5.9% active | P. falciparum luciferase growth in erythrocytes, 48 h; note: potency is the fitted concentration of half-maximal effect; % is set by controls: 0 for no effect and ±100 for the full control effect
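Luciferase-expressing parasites in RBCs, 2% Hct / 0.1% parasitemia final; RPMI 1640 + 0.5% Albumax; 37 C, 5% CO2, one generation; luminescence read-out, lower signal = inhibition.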
CHX counter: counter-screen for Shiga toxin inhibitors: cycloheximide protein synthesis inhibition; cell reporter, cycloheximide protein synthesis inhibition counterscreen; 300,000 tested, 12% active; max response, %; AID 2314; in the data active = max response mostly above about 13%, no sharp cut-off; inactive = mostly below about 14%; note: read at 38.3 µM for the half of the compounds with a filed dose; 0% is about no effect
Starred values were filed as active, the others as inactive; i = inactive; ? = inconclusive; . = no result given; + = active, no number; [ ] = another dose, or the depositor's remark. Only some compounds are listed: those with a hit (about 21% of all), similar ones and a draw of the others. Unless noted, calls come from the whole dose curve; as a rule, active = well fitted inhibition curve with a large enough effect; inconclusive = small, poorly fitted or top-dose-only effect, or another doubt; inactive = no such curve, though single readings can be large or run the other way.

SMILES	NS1 inh	Pf growth 96h	Shiga toxin inh	Pf growth 48h	CHX counter
COC(=O)c1ccc(CSc2nnc(-c3c[nH]c4ccccc34)n2-c2ccccc2)cc1	-41%	-101%	+	?	18*
COc1ccccc1N1CCN(CCCn2c(=S)[nH]c3ccccc3c2=O)CC1	-3%	21%	-13	7.4µM*	1
Cc1c(NS(=O)(=O)c2ccc(Cl)c(C(=O)OCC(=O)NCc3ccco3)c2)c(=O)n(-c2ccccc2)n1C	.	86%	-6	0%	-2
Cc1cc(C)n2nc(C(=O)OCC(=O)Nc3ccc(F)cc3F)nc2n1	.	72%	.	-6%	.
CCOC(=O)c1cnc2ccccc2c1NCCc1ccc(OC)c(OC)c1	-1%	1.7µM*	-23	12µM*	-2
CC(C)=NN/C(N)=N/C(=S)Nc1ccc(C)cc1	14%	29%	20	25%	-2
Fc1cc(F)cc(NC(=S)N2CCC(c3ccccc3)C2)c1 (stereo unspecified)	.	5%	138*	41%	41*
Cc1cc(NC(=O)CCC(=O)N(c2ccccc2)C(C)C(=O)NC2CCCC2)no1 (stereo unspecified)	-2%	23%	-6	11%	-8
O=C(Cc1ccc(Cl)cc1Cl)OCC(=O)N1CCCCC1	-11%	1%	42	11%	22*
O=C(Nc1ccc(Cl)cc1)N1CCc2ccccc2C1	-3%	-8%	-13	?	-2
COc1cccc(NC(=O)CN(C)C(=O)CCSc2ccc(C)cc2)c1	.	-12%	.	10µM*	.
CCCNS(=O)(=O)c1ccc(OCC(=O)Nc2ccc3c(c2)OCO3)cc1	2%	4%	-9	?	-3
CC(/C=N\NC(=O)c1ccc2c(c1)OCO2)c1ccccc1 (stereo unspecified)	5%	5%	46*	16%	27*
COC(=O)C1CCN(c2nc3ccccc3nc2C(C#N)C(=O)OCC(C)C)CC1 (stereo unspecified)	9%	?	16	?	-3
COC(=O)c1cccc(C23CC4(C2)[C@H](CN(C)[C@@H]4c2ccccc2)C3c2ccc(C(F)(F)F)cc2)c1 (stereo partly specified)	7%	?	-5	9.3µM*	3
Cc1ccc(CN2CCN(Cc3cnc(N4CCOCC4)s3)CC2CCO)o1 (stereo unspecified)	-5%	30%	-5	2%	0
O=C(CSc1nnc(-c2ccccn2)n1Cc1ccccc1)N1CCCC1	3%	-3%	-5	-3%	-1
CCOC(=O)CCCNC(=O)COC(=O)c1ccc(O)cc1	0%	4%	-13	.	0
O=C1/C(=C/c2ccccc2)SC(=S)N1CC(=O)N1CCCCC1c1cccnc1 (stereo unspecified)	-51%	?	-20	?	-2
COc1ccc(/C=N/NC(=O)c2ccco2)cc1OCc1ccccc1	-4%	?	42*	8.3µM*	19*
Cc1ccc2c(CN3CCN(S(=O)(=O)c4ccc(Cl)cc4)CC3)cc(=O)oc2c1C	.	?	.	4.1µM*	.
CCCCN(C(=O)c1cc(=O)[nH]c2ccccc12)c1c(N)n(CCCC)c(=O)[nH]c1=O	0%	24%	-3	-2%	-3
COc1ccc(-n2c(=O)c3c4c(sc3n3c(C)nnc23)CCCC4)cc1	-2%	.	.	.	.
CCOc1ccccc1/C=C(\C#N)C(N)=O	3%	.	.	.	.
O=C1NC(=S)N/C1=C/c1cc2c(cc1[N+](=O)[O-])OCO2	-4%	33%	-2	4%	2
SMILES	NS1 inh	Pf growth 96h	Shiga toxin inh	Pf growth 48h	CHX counter
O=C(COc1cccc(-n2cnnn2)c1)Nc1ccc([N+](=O)[O-])cc1	3%	?	-4	-19%	0
O=C(COc1ccccc1F)N/N=C1\CCCc2ccccc21	5%	98%	79*	183%	35*
COc1ccc(Cl)cc1NC(=O)NC(C)C	6%	-40%[5.75 µM]	-1	2%	-4
c1cc(CNc2ccc3c(c2)OCO3)ccn1	2%	.	-4	?	14
O=C(O)[C@@H]1[C@@H]2C[C@H]3c4[nH]c5ccccc5c4CCN3C[C@@H]2CC[C@@H]1O	.	5.7µM*	.	?	.
CCN(CC)c1ccc(/C=N/NC(=O)c2ccco2)c(O)c1	-81%	-86%	76*	?	38*
O=[N+]([O-])c1nn(-c2ccccc2)[n+]([O-])c1N1CCN(c2ccccc2F)CC1	.	?	19	-3%	2
CC(=O)Nc1nnc(SCC(=O)N2C(C)CCCC2C)s1 (stereo unspecified)	-5%	12µM*	-6	3%	-4
Cc1cc(C)c(C(=O)Cn2nc(C(=O)O)c3ccccc3c2=O)cc1C	3%	2%	50	19%	7
CC(=O)NCc1ccc(-c2nc3ccccc3s2)cc1	-3%	-1%	58*	58%	39*
CN(C)c1ccc(C2Nc3ccccc3C(=O)N2CCCN2CCOCC2)cc1 (stereo unspecified)	-9%	?	43*	?	31*
CCOC(=O)n1c(=O)[nH]c2ccc(Br)cc21	.	11%	8	88%	7
O=C(c1ccc(F)cc1F)N1CCN(c2ncccn2)CC1	7%	123%	-21	36%	-2
Cc1sc2nc(SCC(=O)c3cc(C)n(CC4CCCO4)c3C)n(C(C)C)c(=O)c2c1C (stereo unspecified)	-2%	8.3µM*	-5	?	-5
CC(=O)c1ccc(N=Nc2ccc(C)cc2)cc1	.	172%	41*	i	22*
Cc1ccc(S(=O)(=O)N(Cc2n[nH]c(=S)n2-c2ccccc2)c2ccccc2)cc1	5%	?	-6	2.3µM*	-1
Cc1cn(C2CC3OCC(NC(=O)C(Cc4ccccc4)NC(=O)OC(C)(C)C)C3O2)c(=O)[nH]c1=O (stereo unspecified)	.	.	4	.	11
Cc1cc(F)ccc1NC(=O)CS(=O)(=O)c1cccc2nsnc12	.	.	-5	.	-5
Fc1ccc(Cn2nnnc2CN2CCc3ccccc3C2)cc1	-61%	-13%	12	-14%	-4
CCS(=O)(=O)c1nc(S(=O)(=O)c2ccc(C)cc2)c(N2CCN(C)CC2)s1	-11%	?	1	-9%	1
O=S(=O)(c1cccc(C(F)(F)F)c1)N1CCN(c2nnnn2-c2ccccc2)CC1	0%	8.3µM*	-6	-2%	-3
CCC(=O)c1ccc(OCc2ccc(C(=O)OC)cc2)cc1	12%	-14%	100*	290%	113*
O=C(COC(=O)CCC(=O)c1cccs1)Nc1ccccc1[N+](=O)[O-]	.	12%	-14	8%	-2
COc1cccc(NC2=C(NCCO)C(=O)c3ccccc3C2=O)c1	3%	-13%	.	-28%	11*
O=C(Nc1nc(-c2ccccn2)cs1)C1COc2ccccc2O1 (stereo unspecified)	-125%	0.37µM*	11	8.3µM*	10
CC(CCc1ccccc1)NC(=O)CSc1ccccc1 (stereo unspecified)	-11%	13µM*	15	-19%	12
